Laboratory results: PubChem BioAssay (NCATS)
Records with an inconclusive call do not appear. Active and inactive are the calls of the source. Calls come from the whole dose curve; as a rule, active = well fitted cell-killing curve with a large enough effect; inconclusive = small, poorly fitted or top-dose-only effect, or effect the other way; inactive = no such curve, though single readings can be large or run the other way.

Legend:
[1] = Quantitative High-Throughput drug screen in 47 multiple myeloma cell lines against the NCATS MIPE library collection: XG1_PLB cell viability assay (AID 1919866); settings: CellTiter-Glo ATP, 48 h; series mostly up to 45.8 µM; note: nearly all actives have a fitted effect of over 35% in size
How it was run: (§1)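 Inhibition of viability over 48 h was scored by ATP content (CellTiter-Glo) in 500-cell wells. Zero and full viability were defined by media-only and DMSO-only wells.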

[2] = Quantitative High-Throughput drug screen in 47 multiple myeloma cell lines against the NCATS MIPE library collection: VP6_DJ cell viability assay (AID 1919867); settings: ATP luminescence, 48 h; series mostly up to 45.8 µM; note: nearly all actives have a fitted effect of over 40% in size
How it was run: as §1

[3] = Quantitative High-Throughput drug screen in 47 multiple myeloma cell lines against the NCATS MIPE library collection: UTMC2_PLB cell viability assay (AID 1919868); settings: CellTiter-Glo ATP luminescence, 48 h; viability (% of DMSO control): at 45.8 µM (top of the series); note: nearly all actives have a fitted effect of over 55% in size
How it was run: as §1

[4] = Quantitative High-Throughput drug screen in 47 multiple myeloma cell lines against the NCATS MIPE library collection: PE2_PLB cell viability assay (AID 1919869); settings: PE2_PLB myeloma cells viability, ATP luminescence, 48 h; series mostly up to 45.8 µM; note: nearly all actives have a fitted effect of over 35% in size
How it was run: as §1

[5] = Quantitative High-Throughput drug screen in 47 multiple myeloma cell lines against the NCATS MIPE library collection: PCM6_Riken cell viability assay (AID 1919870); settings: CellTiter-Glo ATP, 48 h; series mostly up to 45.8 µM; note: nearly all actives have a fitted effect of over 30% in size
How it was run: as §1

[6] = Quantitative High-Throughput drug screen in 47 multiple myeloma cell lines against the NCATS MIPE library collection: RPMI8226_ATCC cell viability assay (AID 1919871); settings: RPMI8226 myeloma viability, CellTiter-Glo ATP luminescence, 48 h; series mostly up to 45.8 µM; note: nearly all actives have a fitted effect of over 30% in size
How it was run: as §1

[7] = Quantitative High-Throughput drug screen in 47 multiple myeloma cell lines against the NCATS MIPE library collection: OPM2_DSMZ cell viability assay (AID 1919872); settings: OPM2 myeloma viability, CellTiter-Glo ATP luminescence, 48 h; series mostly up to 45.8 µM; note: nearly all actives have a fitted effect of over 30% in size
How it was run: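 Luminescent ATP measurement with CellTiter-Glo gives viability, scaled between DMSO-only wells (100%) and media-only wells (0%). Cells, 500 per well, faced library compounds for 48 hours at 37C.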

[8] = Quantitative High-Throughput drug screen in 47 multiple myeloma cell lines against the NCATS MIPE library collection: KMS11_JCRBsus cell viability assay (AID 1919873); settings: KMS11 myeloma viability, CellTiter-Glo ATP luminescence, 48 h; series mostly up to 45.8 µM; note: nearly all actives have a fitted effect of over 50% in size
How it was run: as §1

[9] = Quantitative High-Throughput drug screen in 47 multiple myeloma cell lines against the NCATS MIPE library collection: KMS28BM_JCRB cell viability assay (AID 1919874); settings: CellTiter-Glo ATP, 48 h; series mostly up to 45.8 µM; note: nearly all actives have a fitted effect of over 35% in size
How it was run: as §1

Measured: Potency
Potency is the fitted concentration of half-maximal effect.

CCN(CCO)CCCOc1ccc2c(Nc3cc(CC(=O)Nc4cccc(F)c4)[nH]n3)ncnc2c1
active: [1] 0.0418 µM | [3] 0.0743 µM | [9] 0.0372 µM
inactive: all other assays above

O=C(c1ccc(C=Cc2n[nH]c3ccccc23)cc1)N1CCNCC1
active: [1] 0.833 µM | [2] 3.72 µM | [3] 0.332 µM | [4] 5.9 µM | [5] 16.6 µM | [7] 10.5 µM | [8] 1.05 µM

N#CC(c1ccnc(NCCc2cccnc2)n1)c1nc2ccccc2s1 (stereo not given)
active: [1] 10.5 µM | [2] 10.5 µM | [3] 16.6 µM | [4] 5.26 µM | [5] 5.9 µM | [7] 26.4 µM | [8] 11.8 µM | [9] 26.4 µM

CC(C)CNc1ccnc(NCc2csc(-c3ccccc3)n2)n1
active: [1] 16.6 µM | [2] 5.26 µM | [3] 10.5 µM | [4] 18.7 µM | [5] 14.8 µM | [8] 13.2 µM | [9] 16.6 µM

CCNC(=O)c1noc(-c2cc(C(C)C)c(O)cc2O)c1-c1ccc(CN2CCOCC2)cc1
active: [1] 0.0743 µM | [2] 0.0372 µM | [3] 0.0833 µM | [4] 0.105 µM | [5] 0.0526 µM | [8] 0.0235 µM | [9] 0.0332 µM

NS(=O)(=O)c1ccc(Nc2nc(OCC3CCCCC3)c3[nH]cnc3n2)cc1
active: [1] 2.64 µM | [2] 16.6 µM | [3] 11.8 µM | [4] 16.6 µM | [5] 10.5 µM
inactive: [6]

O=S(=O)(NCCNCC=Cc1ccc(Br)cc1)c1cccc2cnccc12
active: [1] 5.26 µM | [2] 5.26 µM | [3] 7.43 µM | [4] 16.6 µM | [5] 16.6 µM | [6] 20.9 µM | [8] 16.6 µM | [9] 16.6 µM

CCOC(=O)N1CCN([N+]([O-])=NOc2cc(ON=[N+]([O-])N3CCN(C(=O)OCC)CC3)c([N+](=O)[O-])cc2[N+](=O)[O-])CC1
active: [1] 4.18 µM | [2] 6.62 µM | [3] 8.33 µM | [4] 2.96 µM | [5] 6.62 µM | [6] 9.35 µM | [7] 18.7 µM | [8] 5.9 µM

CNC(=O)c1c(-c2ccc(F)cc2)oc2cc(N(CCO)S(C)(=O)=O)c(C3CC3)cc12
active: [1] 20.9 µM

Nc1[nH]nc2nnc(-c3c(-c4ccccc4)nn4ccccc34)cc12
inactive: [7]
active: [1] 6.62 µM | [2] 1.66 µM | [3] 4.18 µM | [4] 9.35 µM | [5] 7.43 µM | [8] 0.235 µM

Nc1ncnc2c1c(-c1cccc(OCc3ccccc3)c1)cn2C1CC(CN2CCC2)C1 (stereo not given)
active: [1] 23.5 µM | [2] 1.66 µM | [3] 0.166 µM | [4] 6.62 µM | [5] 26.4 µM | [6] 5.26 µM | [8] 2.96 µM | [9] 2.96 µM

OC(c1cc(C(F)(F)F)nc2c(C(F)(F)F)cccc12)C1CCCCN1 (stereo not given)
active: [1] 14.8 µM | [2] 14.8 µM | [3] 20.9 µM | [4] 23.5 µM | [5] 13.2 µM | [7] 23.5 µM | [8] 11.8 µM

Clc1ccc(C2(c3ccc(-c4cn[nH]c4)cc3)CCNCC2)cc1
active: [1] 18.7 µM | [2] 13.2 µM | [3] 0.148 µM | [4] 11.8 µM | [5] 6.62 µM | [7] 26.4 µM | [9] 16.6 µM

O=C(CC12CC3CC(CC(C3)C1)C2)Nc1cccc2nc(NCCNCCO)ccc12
active: [1] 2.96 µM | [2] 4.69 µM | [3] 3.32 µM | [4] 7.43 µM | [5] 7.43 µM | [9] 23.5 µM

Cc1cccc(Nc2nc(N[C@@H]3CCCC[C@H]3N)ncc2C(N)=O)c1
active: [1] 9.35 µM | [2] 5.26 µM | [3] 9.35 µM | [4] 18.7 µM | [5] 7.43 µM | [8] 26.4 µM

CC1(C)C(N(O)C(=O)Nc2ccc(Cl)cc2)N(c2ccc(Cl)cc2)C(=O)N1CC(=O)NN=CC=Cc1ccc([N+](=O)[O-])o1 (stereo not given)
active: [1] 8.33 µM | [2] 8.33 µM | [3] 13.2 µM | [4] 6.62 µM | [5] 9.35 µM | [6] 11.8 µM | [7] 18.7 µM | [8] 6.62 µM
